# Screens from PubChem BioAssay.
# Most compounds without a hit are left out; they make up all but 12% or so of the library.
# PI5P4K alpha inh: blocks human PI5P4K alpha kinase activity. P48426. PI5P4Kalpha enzyme, ADP-Glo luminescence, 60 min; hits give low values. max response, %. actives 1.2% (n = 330,000). AID 652105; active means max response of -50% or lower; inconclusive means between -30% and -50%; inactive means -30% or higher; further: value at the top dose of about 77 µM; on the % scale 0 is the no-effect control and ±100 the full control effect
#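 qHTS, 1536-well: enzyme/substrate mix, compound by pin tool, 5 microM ATP final; RT 60 min; ADP-Glo reagents 1 (45 min) then 2 (30 min); luminescence.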
# HP1b chromo inh: HP1-beta chromodomain-methylated histone interaction inhibition; P83916; actives 0.56% (n = 390,000); AlphaScreen HP1-beta / biotin-H3K9me3 peptide binding; Potency, µM (top dose mostly 114 µM), for the others: at the top dose activity change, negative = inhibition, actives largely listed as inhibitors; further: potency means the concentration at half of the fitted maximal effect; nearly all actives have a fitted effect of over 70% in size
#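 HP1-beta protein (50 nM final) preincubated 30 min at room temperature with biotinylated H3(1-18)K9me3 peptide (50 nM) in PBS pH 7.4, 0.01% Tween-20, then compound added for 30 min. AlphaScreen streptavidin donor/nickel chelate acceptor beads (10 ug/mL final), 30 min dark, luminescence read.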
# BAZ2B inh: blocks human BAZ2B; Q9UIF8; AlphaScreen BAZ2B-H3K14Ac peptide displacement; Potency, µM (series often up to 114 µM), without a hit: top-dose activity change, negative = inhibition, actives largely listed as inhibitors; actives 4.4% (n = 360,000); further: potency means the concentration at half of the fitted maximal effect; on the % scale 0 is the no-effect control and ±100 the full control effect; nearly all actives have a fitted effect of over 60% in size
#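 Complex of BAZ2B and biotin-H3K14Ac (50 nM apiece) forms over 30 min at RT, then faces library compounds up to 110 uM for another 30 min; AlphaScreen beads added, 20 min dark incubation, luminescence read.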
# PLK1 PBD block: PLK1 (human) polo-box domain binding inhibition; P53350; Plk1 PBD binding of FITC phosphopeptide, fluorescence polarization; Potency, µM, for the others: max response, negative = inhibition, actives largely listed as inhibitors; actives 2.8% (n = 360,000); AID 720504; further: potency means the concentration at half of the fitted maximal effect; series mostly up to about 57 µM; on the % scale 0 is the no-effect control and ±100 the full control effect; nearly all actives have a fitted effect of over 65% in size
# G9a inh: G9a (human) methyltransferase inhibition; AID 504332; Potency, µM (series often up to 102 µM), for inactives: top-dose activity, negative = inhibition, hits mostly inhibitors; actives 8.8% (n = 350,000); G9a H3K9 monomethylation, AlphaScreen, 2 h; Q96KQ7; further: potency means the concentration at half of the fitted maximal effect; on the % scale 0 is the no-effect control and ±100 the full control effect; nearly all actives have a fitted effect of over 75% in size
#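 Signal arises when biotinylated H3K9 peptide, once monomethylated, bridges streptavidin donor and antibody-captured acceptor beads. Enzyme at 20 nM was preincubated 15 min with test compounds; peptide 500 nM and SAM 20 uM then reacted for 2 h.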
# JMJD2A Tudor inh: blocks the human JMJD2A Tudor domain; O75164; AlphaScreen JMJD2A-Tudor / H3K4me3 peptide binding; Potency, µM (highest dose often 114 µM), for inactives: at the highest dose activity change, negative = inhibition, most hits filed as inhibitors; actives 4.4% (n = 390,000); further: potency means the concentration at half of the fitted maximal effect; on the % scale 0 is the no-effect control and ±100 the full control effect; nearly all actives have a fitted effect of over 50% in size
# Active calls of the source: *; ? = inconclusive; . = not tested or not shown; ! = a repeat was not active; [ ] = dose if it differs, or a comment. Unless noted, the call rests on the fitted dose curve; in most records, active means well fitted curve in the direction sought with a large enough effect; inconclusive means small, poorly fitted or top-dose-only effect, or another doubt; inactive means no such curve, though single readings can be large; an effect the other way counts as inactive or inconclusive.
SMILES,PI5P4K alpha inh,HP1b chromo inh,BAZ2B inh,PLK1 PBD block,G9a inh,JMJD2A Tudor inh
COc1ccc([C@H]2CC(=O)C[C@@H](CCn3cc(-c4nccn4C)nn3)O2)cc1,-1,.,.,-9%,.,.
Cc1ccc(CN(Cc2ccco2)C(=O)COc2ccc(C)c(C)c2)cc1,.,81%,56%,.,8%[59 µM],41%
CS(=O)(=O)N(CC(=O)NCc1ccc(Cl)cc1)C1CCCCC1,?,?,5%,3µM*,12%[59 µM],-35%[11.4 µM]
CCn1ncc(Cl)c1C(=O)Nc1cc(Cl)ccc1Cl,.,89%,41%,-4%,71%[59 µM],22%
Cc1cccc(CN2CCSCC2)c1,-1,?,?,-14%,?,20µM*
Cc1ccc(NC(=O)C(=O)NCC2CCCO2)cc1C (configuration not stated),2,80%,-4%,-4%,.,-7%[11.4 µM]
COc1cccc(Oc2cc(NN3CCCCC3)c([N+](=O)[O-])cc2[N+](=O)[O-])c1OC,-3,-27%,8.9µM*,-8%,40µM*,?
CN1CCN(C(=O)c2cc3c(=O)n4ccccc4nc3s2)CC1,-20,-16%,6%,1%,50µM*,-13%
CO/N=C(\C(=O)N[C@@H]1C(=O)N2C(C(=O)O)=C(CSc3nc(=O)c(O)nn3C)CSC12)c1csc(N)n1 (some centres not stated),.,.,.,.,28µM*!,.
COc1ccc(CCNc2nc3cc(OC)c(OC)cc3c3nc(-c4cccnc4)nn23)cc1OC,.,13%,4%,.,13%[59 µM],-17%
Clc1ccc(N2CCN(Cc3cc4ccccn4n3)CC2)cc1,.,.,.,.,14%[59 µM],.
CC(C)COC(=O)Nc1nnc(Cc2ccccc2)s1,-1,-4%,-6%,?,-12%,18µM*
O=C(O)c1ccc(Nc2ncnc3c2cnn3Cc2ccccc2)cc1,.,?,-12%,30µM*,32µM*,50µM*
Cn1c(N2CCOCC2)nc(-c2ccccc2)c1-c1ccccc1,.,-12%,?,-15%,50µM*,-31%
O=C(COC(=O)c1ccc2c(c1)C(=O)N(Cc1ccncc1)C2=O)Nc1ccccc1[N+](=O)[O-],?,-19%,-39%,-5%,-1%[59 µM],?
CCOC(=O)Cc1ccc(NC(=O)N2CCC(CN3CCC(C)CC3)CC2)cc1,.,3%,4%,.,-17%[59 µM],-31%
CCc1ccc(/C=N/Nc2ncnc3nc[nH]c23)cc1,-56*,48%,-12%,-6%,8%,-6%
O=C(Nc1ccn(CCCNCC(c2ccccc2)c2ccccc2)c(=O)n1)OCc1ccccc1,-2,.,.,-2%,.,.
CC1CCCN(S(=O)(=O)c2ccc(C(=O)Nc3nnc(-c4ccccn4)o3)cc2)C1 (configuration not stated),0,11%,?,-11%,-44%,-11%
COc1ccc(N2C(=O)CC(Sc3nccc(C)n3)C2=O)cc1 (configuration not stated),-6,60%,-4%,-6%,-6%[59 µM],11%
COc1ccc(NC(=O)CCc2nnc3ccc(N4CCN(c5cccc(OC)c5)CC4)nn23)cc1,12,10%,?,10%,?,-32%
CC(=O)c1cc2c(cc1NC(=O)CN1CCCCCCC1)OCO2,0,?,50µM*,-12%,10µM*,?
CCOC(=O)C1CCCN(C(=O)Cc2ccc(C)cc2)C1 (configuration not stated),-28,-15%,-6%,27µM*,17%,-11%[11.4 µM]
Clc1cccc(N2CCN(Cc3ccc(Br)o3)CC2)c1,15,?,?,-8%,6.3µM*,28µM*
O=C(Nc1ccccc1-c1nc2ccccc2s1)c1ccc(F)cc1,.,39%,50µM*,.,5%[59 µM],8%
SMILES,PI5P4K alpha inh,HP1b chromo inh,BAZ2B inh,PLK1 PBD block,G9a inh,JMJD2A Tudor inh
COc1ccc(S(=O)(=O)N2CCC(N3CCN(Cc4ccccc4)CC3)CC2)cc1,-4,?,25µM*,24%,22µM*,5.6µM*
Cc1ccc2sc(NNC(=O)c3cc(-c4cccs4)nc4ccccc34)nc2c1C,.,.,5%,.,32µM*,.
O=C(COC(=O)Cc1ccccc1)NCc1ccc2c(c1)OCO2,-6,6%,.,-2%,.,-14%
COc1cccc(CNCc2ccccn2)c1OC,.,23%,?,-6%,6%,56µM*
COc1ccc(C/C(C)=N/NC(=O)c2cccnc2)cc1,-1,10%,?,7%,41%[59 µM],32µM*
COc1ccc(/C=C/C(=O)NC(=S)NNC(=O)c2cccnc2)cc1OC,-28,46%,3%,-8%,-6%[12.7 µM],-12%
CN(C)C(=O)c1cc2c(c(-c3cccc(-c4ccccc4F)c3)n1)[C@@H](CCO)N(S(C)(=O)=O)C2,-5,.,.,-3%,.,.
N#Cc1cc2ccccc2n2nnnc12,-3,17%,-10%,0%,50µM*,0%
CCC(C)C1=CC(=Nc2c(C)n(C)n(-c3ccccc3)c2=O)C=C(C(C)CC)C1=O (configuration not stated),0,-20%,3.5µM*,-12%,?,?
CC/C(=N\NC(=O)c1ccc(N(C)C)cc1)c1ccccc1,5,-2%,-9%,?,28µM*,?
Cc1nn(-c2ccccc2)c2c1C(c1cccs1)C(C#N)=C(N)O2 (configuration not stated),-17,50µM*,40µM*,?,35µM*,56µM*
CC(/C=C/C(=O)c1ccc(C)cc1)=C\c1ccccc1,7,109%,30%,-4%,9%[59 µM],37%
CCn1c(C)nc2cc(C(=O)NNC(=O)c3ccc(Cl)nc3)ccc21,14,28%,.,-3%,-31%,-7%[11.4 µM]
COC(=O)C1=C[C@@H](C(=O)OC)[C@@H]2C3=C(C(=O)C2(C)C)[C@H](c2ccccc2)[C@@H]2C(=O)N(c4ccccc4)C(=O)[C@@H]2[C@@H]3C1,.,37%,.,.,.,-19%
COc1ccccc1-c1nnc(C2CCN(C(=O)c3ccc(C)cc3)CC2)o1,.,47%,-9%,.,7%[59 µM],-2%
Cc1nn2c3ccccc3n(C)c2nc1=O,1,13%,3%,4%,0%[59 µM],-12%
COC(=O)Cc1c(C)c2ccc3c(c2oc1=O)CN(Cc1ccccc1Cl)CO3,.,34%,-34%,.,-26%[59 µM],?
CC1=C(C(N)=O)C(c2ccccc2Br)n2ncnc2N1 (configuration not stated),.,26%[57 µM],-1%,.,-39%[59 µM],4%
Cc1cc(C)nc(N/N=C/C2=C(O)CC(c3ccc(F)cc3)CC2=O)n1 (configuration not stated),-2,44%,22µM*,-5%,1%,32µM*
Cc1c(Cl)cccc1S(=O)(=O)N1CCC(C(=O)NNC(=O)C2CC2)CC1,1,12%,-15%,24µM*,2%,-3%
O=c1cc(-c2ccccc2)[nH]c2ccc(F)cc12,-2,35%,5%,5%,79µM*!,-17%
Cc1cc(C)c2c(CC(=O)Nc3nnc(CC(C)C)s3)coc2c1,.,4%,-17%,.,?,-8%
